High-throughput results (PubChem BioAssay)
CHX counter – counter-screen hit for Shiga toxin inhibitors, cycloheximide. cell reporter, cycloheximide protein synthesis inhibition counterscreen. max response, %. actives 12% (n = 300,000). AID 2314; in the data active = max response mostly above about 13%, no sharp cut-off; inactive = mostly below about 14%; note: read at 38.3 µM for the half of the compounds with a filed dose; 0% is about no effect
FMDV inh – foot and mouth disease virus antiviral activity. FMDV antiviral cell-based qHTS. Potency, µM (series often up to 57.9 µM), without a hit: at the highest dose activity change, negative = inhibition, actives largely listed as inhibitors. actives 1.2% (n = 410,000). AID 1159524; calls by dose curve; tested in HEK293T cells; note: read-out not given here; potency is the fitted concentration of half-maximal effect; % is set by controls: 0 for no effect and ±100 for the full control effect; nearly all actives have a fitted effect of over 45% in size
Marburg entry inh – blocks Marburg virus binding to or entry into cells. Marburg virus pseudotyped entry inhibition, cell reporter. Potency, µM (titrated, usually from 37.8 µM), for the others: at the highest dose activity change, negative = inhibition, actives largely listed as inhibitors. actives 1.8% (n = 300,000); calls by dose curve; tested in HEK293 cells; note: potency is the fitted concentration of half-maximal effect; % is set by controls: 0 for no effect and ±100 for the full control effect
HCV inh – HCV inhibition. Huh7.5.1 HCVcc-Cre infection, luciferase reporter, 44 h. Potency, µM (series often up to 41.8 µM), for inactives: at the top dose activity change, negative = inhibition, usual class: inhibitors. actives 3.4% (n = 340,000); active = well fitted inhibition curve with a large enough effect; inconclusive = small, poorly fitted or top-dose-only effect, or another doubt; inactive = no such curve, though single readings can be large or run the other way; note: potency is the fitted concentration of half-maximal effect; % is set by controls: 0 for no effect and ±100 for the full control effect
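Cells seeded at 1,000/well and cultured 4 h, then compounds added followed by HCVcc-Cre virus (~0.5 moi). After 44 h further culture, luciferase substrate was added, plates held 15 min at room temperature, and luminescence read for 15 sec.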
Shiga inhibitor – inhibitors of Shiga toxin in Vero cells. Vero cells, Shiga toxin protein synthesis inhibition reporter. inhibition, % at 38.7 µM. actives 9.2% (n = 290,000); in the data active = inhibition mostly above about 28%, no sharp cut-off; inactive = mostly below about 43%; note: 0% is about no effect
Lassa entry inh – Lassa virus entry inhibition. Lassa virus pseudotype entry inhibition, cell reporter. Potency, µM (top dose mostly 37.9 µM), for inactives: at the highest dose activity change, negative = inhibition, usual class: inhibitors. actives 1.2% (n = 300,000). AID 540256; calls by dose curve; tested in HEK293 cells; note: potency is the fitted concentration of half-maximal effect; % is set by controls: 0 for no effect and ±100 for the full control effect; nearly all actives have a fitted effect of over 50% in size
Numbers without * were called inactive; u = inconclusive; x = no result shown; [ ] = remark or other dose. Shown are actives, neighbours in structure and some others; about 13% of the full set was active somewhere.

SMILES | CHX counter | FMDV inh | Marburg entry inh | HCV inh | Shiga inhibitor | Lassa entry inh
CC(Sc1nc2nn(-c3ccccc3)c(=O)c-2c2n1CCCCC2)C(N)=O (stereo not given) | -4 | -14% | 12%[46.1 µM] | 6% | 18 | 2%
COc1ccc2ccccc2c1/C=N/NC(=O)c1cccc(C)c1 | x | -7% | x | 11µM* | x | x
OC(COCCC12CC3CC(CC(C3)C1)C2)CN1CCCC1 (stereo not given) | 6 | u | x | 10% | -4 | x
COc1ccc(CNC(=O)N2CCN(c3cccc(Cl)c3)CC2)cc1OC | -3 | u | -25%[46.1 µM] | u | -6 | x
CC(=O)c1ccc(Nc2nc(C)cc(C)n2)cc1 | 28* | 0% | 10% | 9% | 95 | 2%
O=C(Nc1ccc(Cl)cn1)c1ccccc1F | 32* | -23% | u | -6% | 88* | u
Cc1cccc(Nc2nc(C)cc(C)n2)c1 | 15* | 29% | x | -20% | 24* | x
O=[N+]([O-])c1cc(/C=N\Nc2nc(-c3ccccc3)cs2)ccc1O | 23* | 20% | 1%[46.1 µM] | -8% | 93 | -6%[46.1 µM]
Cc1cc(C)c(COc2ccc(/C=N/n3c(C)n[nH]c3=S)cc2)c(C)c1 | 9 | -27% | 7% | 8% | 30* | -17%
Nc1nc(NCc2ccco2)nc(N2CCCCC2)c1[N+](=O)[O-] | -6 | -22% | 10µM* | -5% | -4 | 1%
COc1cc(C)ccc1OCc1cc(C(=O)NC(C)Cn2cncn2)no1 (stereo not given) | 65* | 55% | -2% | 23% | 81* | u
O=C(NCCc1ccccc1)c1cnc2ccccc2n1 | 32* | 34% | x | -8% | 106* | x
Cc1ccc(NC(=O)/C=C/c2cccc(C(F)(F)F)c2)cc1 | 13 | -15% | 10% | u | -8 | u
CCc1cc(C=NC2CCCCC2)c(O)s1 | 66* | 10% | u | -24% | 119* | 6%
CCOC(=O)c1ccc(NC(=S)N2CCN(CCO)CC2)cc1 | 6 | 12% | u | 1% | -4 | -17%
CCN1CCN(c2ccc(NC(=O)c3ccc(C#N)cc3F)cc2Cl)CC1 | 20 | -7% | -25% | -17% | 29 | 20%
O=C(Nc1ccc2oc(=O)ccc2c1)c1ccc(-c2cccc([N+](=O)[O-])c2)o1 | 11 | 32µM* | u | 8.9µM* | 62 | u
O=C(O)c1cccc(Nc2nc(-c3cccnc3)nc3ccccc23)c1 | -1 | -13% | -4% | 18% | 11 | 7%
COC(=O)c1ccc(NC(=O)CNS(=O)(=O)c2cccs2)cc1 | 19* | 21% | 6% | 5% | 32 | u
CN(C)CCNC(=O)c1ccc2nc(CCc3ccccc3)oc2c1 | x | 68% | x | x | x | 2%[46.1 µM]
O=C(NCc1cccnc1)C1CCCN(S(=O)(=O)c2ccc(Cl)cc2)C1 (stereo not given) | 36* | -24% | 8% | -10% | 11 | 4%
O=C(c1ccc2c(c1)OCO2)N1CCCN(C(=O)c2ccc3c(c2)OCO3)CC1 | -2 | -8% | 9% | 9% | -3 | -13%
O=C(CCNS(=O)(=O)c1ccccc1F)N1CCN(C(c2ccccc2)c2ccccc2)CC1 | x | -25% | u | u | x | u
S=C(c1ccc(N2CCCC2)c(Br)c1)N1CCCCC1 | 12* | 40% | 24% | 11% | 17 | -2%
CC(Oc1ccc(Cl)cc1)C(=O)Nc1ccc(S(=O)(=O)Nc2nccs2)cc1 (stereo not given) | -4 | 42% | u | 21% | -8 | u
SMILES | CHX counter | FMDV inh | Marburg entry inh | HCV inh | Shiga inhibitor | Lassa entry inh
Cc1ccc(N2CCN(C(=O)c3cnn(-c4ccc(C)c(C)c4)c3C3CCNCC3)CC2)c(C)c1 | x | -13% | x | x | x | u
COc1ccc(C(c2nnnn2-c2ccc3c(c2)OCCO3)N2CCC(n3c(=O)[nH]c4ccccc43)CC2)cc1 (stereo not given) | x | -9% | x | x | x | x
CC(C)Oc1cc(F)ccc1-c1cc(C(=O)Nc2ccccc2)[nH]n1 | x | 6% | x | x | x | x
Cc1onc(COc2ccccc2O)c1Br | 18* | 24% | u | -2% | 53 | -5%
Cn1ncc(Br)c1C(=O)Nc1cccc(C(F)(F)F)c1 | 10 | -12% | -11%[46.1 µM] | -8% | -15 | -18%
CCOC(=O)c1c(C)[nH]c(C(=O)OC(C)C(=O)NCc2ccccc2)c1C (stereo not given) | x | -14% | 9% | -23% | x | u
C=CCN(c1ccc(C(=O)Nc2ccc(C)cc2)cc1)S(C)(=O)=O | -2 | -23% | 5%[46.1 µM] | -23% | 16 | u
CCOc1ccc(S(=O)(=O)N2CCN(C(=O)C3CC3C)CC2)cc1 (stereo not given) | x | 12% | -15%[46.1 µM] | -2% | x | 11%[46.1 µM]
